The source made the active and inactive calls.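 The calls were made as follows: active = membrane potential signal rise above negative control mean plus 3 SD in both duplicates, also active in the earlier TRPC4 screen; inactive = the rest.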
biological target: Short transient receptor potential channel 6 (Mus musculus) (UniProt Q61143); test: activation of mouse TRPC6 channel, confirmation, selectivity assay for TRPC4 activator project, cell-based, HEK293, membrane potential dye, duplicate (AID 434950); conditions: HEK293 TRPC6, membrane potential fluorescence, at 10 µM
Sequence (Q61143 whole entry, looked up): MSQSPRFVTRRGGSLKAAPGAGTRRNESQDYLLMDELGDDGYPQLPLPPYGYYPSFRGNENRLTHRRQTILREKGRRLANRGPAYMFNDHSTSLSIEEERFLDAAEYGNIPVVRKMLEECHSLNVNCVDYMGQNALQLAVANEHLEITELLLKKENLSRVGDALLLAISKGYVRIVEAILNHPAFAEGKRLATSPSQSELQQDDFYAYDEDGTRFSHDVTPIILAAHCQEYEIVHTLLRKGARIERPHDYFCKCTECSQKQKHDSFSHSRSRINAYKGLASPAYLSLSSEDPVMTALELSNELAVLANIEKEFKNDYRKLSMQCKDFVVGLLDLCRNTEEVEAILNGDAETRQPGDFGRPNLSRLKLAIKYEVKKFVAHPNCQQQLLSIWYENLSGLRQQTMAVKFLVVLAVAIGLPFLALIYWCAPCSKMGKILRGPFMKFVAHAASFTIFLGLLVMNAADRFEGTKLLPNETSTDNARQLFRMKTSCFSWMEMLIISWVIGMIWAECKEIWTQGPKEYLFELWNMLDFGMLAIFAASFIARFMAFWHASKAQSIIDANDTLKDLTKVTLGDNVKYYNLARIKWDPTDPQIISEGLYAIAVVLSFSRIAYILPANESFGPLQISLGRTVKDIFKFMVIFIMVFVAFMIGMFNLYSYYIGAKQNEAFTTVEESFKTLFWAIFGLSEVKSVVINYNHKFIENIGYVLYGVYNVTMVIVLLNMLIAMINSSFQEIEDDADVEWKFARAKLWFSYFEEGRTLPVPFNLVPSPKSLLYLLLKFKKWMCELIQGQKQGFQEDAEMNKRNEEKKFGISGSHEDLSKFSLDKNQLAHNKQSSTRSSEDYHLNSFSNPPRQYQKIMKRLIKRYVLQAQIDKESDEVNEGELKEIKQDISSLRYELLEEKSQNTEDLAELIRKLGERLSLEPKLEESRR

outcome, inactive:
CC(C)C(NC(=O)c1ccc(C(C)(C)C)cc1)C(=O)NCC(c1ccccc1)N(C)C (centres undefined)
CN(C)CCCN(C(=O)c1ccc(S(=O)(=O)N2CCCC2)cc1)c1nc2c(F)cc(F)cc2s1
CCC1CCCCN1CCN1C(=O)C2C(C(=O)Nc3ccc(OC)cc3)C3C=CC2(O3)C1C(=O)NC1CCCCC1 (centres undefined)
Cc1cc(Nc2ccc(C)c(C)c2)c2ccccc2n1
CCCc1nc2ccccc2n1Cc1ccccc1OC
CCCCOc1ccc(Nc2cc(Cl)ccc2C(=O)O)cn1
N#Cc1c(N)sc2c1CCCCCC2
Cc1cc(OCc2cc(C(=O)NCCN3CCCCC3CO)no2)cc(C)c1Cl (centres undefined)
Cc1cccc(C)c1-n1cccc1/C=C1\SC(=S)N(c2cccc(C(=O)O)c2)C1=O
Clc1ccc(COc2ccccc2CNCc2cccnc2)cc1
C=CCOc1ccc(C2CC(C)=NN2c2ccccc2)cc1 (centres undefined)
CCCCN=C(Nc1ccc(Cl)cc1)c1cccnc1
OCc1ccccc1CNCc1ccccc1
Cc1ccc(Nc2cc(C)nc3ccc(C)cc23)cc1
C=CCSc1nnc2n(-c3ccccc3OC)c(=O)c3c4c(sc3n12)CCC4
Cc1ccc(NC(=O)CN2CCc3ccccc3C2)cc1F
c1ccc(CN2CCN(Cc3c[nH]c4ccccc34)CC2)cc1
OCCNc1nc2ccccc2n1CCN1CCCCC1
COc1ccc(NC(=O)c2c[nH]n3c(=O)cc(C4CCN(C(=O)OC(C)(C)C)CC4)nc23)cc1Cl
CC1CCCN1CC#CC(O)(c1ccccc1)c1ccccc1 (centres undefined)
CCOC(=O)c1c(N)sc(C(O)(C(F)(F)F)C(F)(F)F)c1-c1ccccc1
CCCCN(Cc1ccccc1)C(=O)C1CCN(Cc2sccc2C)CC1
CCc1ccc2nc3nc(C)cc(C)c3c(N)c2c1
Cc1ccc(C)c(S(=O)(=O)/N=C2\C=C(NS(=O)(=O)c3ccccc3)C(=O)c3ccccc32)c1
Cc1ccn2c(-c3csc(NCc4ccco4)n3)c(C)nc2c1
CCCCC(=O)N(c1ccc(C(=O)O)cc1)c1nc(-c2ccc(Cl)cc2)c(CC)s1
CC(=O)c1ccc2c(c1)N(C)c1ccccc1S2
Cc1ccc2c(c1)N(C(=O)CCC(=O)Nc1ccccc1Br)CC(C)O2 (centres undefined)
OCC1(CCCc2ccccc2)CCN(Cc2cc(F)ccc2F)CC1
CC(C)c1ccc(S(=O)(=O)/N=C2\C=C(NS(=O)(=O)c3ccccc3)C(=O)c3ccccc32)cc1
Cc1cc(NCc2ccccc2)nc(N2CCOCC2)n1
CCOc1ccc(NC(=O)c2c[nH]n3c(=O)cc(C4CCN(C(=O)OC(C)(C)C)CC4)nc23)cc1
COCCn1c(SCc2cc(C(C)=O)ccc2OC)nc2cc(Cl)ccc2c1=O
CCc1cc(C(c2cccc(OC)c2)N2CCOCC2)c(NC(=O)c2ccccc2)s1 (centres undefined)
CC(=O)Nc1ccc(S(=O)(=O)NC2=C(N3CCN(Cc4ccccc4)CC3)C(=O)c3ccccc3C2=O)cc1
COc1ccc(C2=NN(C(=O)c3ccccc3)C(c3ccc(OC)c(OC)c3)C2)c(O)c1 (centres undefined)
COc1cccc(CNC(=O)CCC2CCCN(Cc3cc(Cl)ccc3O)C2)c1 (centres undefined)
Cc1c(CN2CCC(n3nccc3NC(=O)CCc3ccccc3)CC2)cnn1C
CCOC(=O)C(C)Sc1nc2c(c(=O)[nH]c(=O)n2C)n1Cc1ccc(Cl)cc1 (centres undefined)

From PubChem BioAssay
